# Experimental data published in PubChem BioAssay (Tox21).
# Inconclusive results are not listed. The source made the active and inactive calls. Calls come from the whole dose curve; as a rule, active = well fitted activation curve with a large enough effect in the signal ratio in the repeat runs (not every such curve was filed as active); inconclusive = weak or mixed curves; inactive = flat fitted curve, though single readings scatter; the % refers to the signal ratio.
# Test: qHTS assay to identify small molecule agonists of the hypoxia (HIF-1) signaling pathway (AID 1224846)
# Details: HRE-bla ME-180 cells, beta-lactamase ratio, 17 h; series mostly up to 76.8 µM
# From the text: U.S. Tox21 Program National Center for Advancing Translational Sciences [NCATS] NIH Chemical Genomics Center [NCGC] U.S. Environmental Protection Agency [EPA] National Institutes of Environmental Health Sciences [NIEHS] National Toxicology Program [NTP] U.S. Food and Drug Administration [FDA] Tox21 Assay Overview: Hypoxia-inducible factor-1 (HIF-1) is the major hypoxia-regulated transcription factor that controls cellular responses to low oxygen concentration. HIF-1 is composed of two subunits: hypoxia responsive HIF-1-alpha and constitutively expressed HIF-1-beta, which is also known as aryl hydrocarbon receptor nuclear translocator. During hypoxic conditions, HIF-1-alpha heterodimerizes with HIF-1-beta and translocates into the nucleus where the HIF-1 complex binds to the hypoxia-response element (HRE) and activates expression of target genes such as VEGF (vascular endothelial growth factor). The HIF-1 pathway is essential to normal growth and development, and is involved in the pathophysiology of cancer, inflammation, and ischemia. Using a beta-lactamase reporter-gene under control of the hypoxia response element, a cell-based assay [CellSensor(TM) HRE-bla ME-180 from Life Technologies, Carlsbad, CA] was used to measure hypoxia-induced signaling. Tox21 10K library compounds were measured for their ability to induce the reporter gene activity.
# Tox21 Assay Protocol Summary: HRE-bla ME-180 cells were dispensed at 2,000 cells per well in 6 uL of assay medium containing 0.5% dialyzed FBS into black wall/clear-bottom 1536-well plates using a Multidrop Combi (Thermo Scientific, Waltham, MA) dispenser. After the assay plates were incubated at 37C and 5% CO2 for 5 hrs, 23 nL of compounds dissolved in DMSO, positive controls or DMSO only was transferred to each well of the assay plate using a Pintool station (Kalypsys, San Diego, CA). The assay plates were incubated at 37C and 5% CO2 for 17 hrs. One uL of LiveBLAzerTM B/G FRET substrate (CCF4-AM) (Life Technologies) was added to each well using a Flying Reagent Dispenser (Aurora Discovery, San Diego, CA).
row,SMILES,outcome
1,Cc1cc(NC(=O)C(=O)O)cc(C)c1Oc1ccc(O)c2c1CCC2,inactive
2,O=c1c2ccccc2nnn1CCl,inactive
3,CCCCOCCOCCOCCOCCO,inactive
4,Cc1ccc(C(N)=O)cc1N,inactive
5,CN(c1nccc(=O)[nH]1)C1CCN(c2nc3ccccc3n2Cc2ccc(F)cc2)CC1,inactive
6,CC(C)(C)c1cc(CCC(=O)OCC(COC(=O)CCc2cc(C(C)(C)C)c(O)c(C(C)(C)C)c2)(COC(=O)CCc2cc(C(C)(C)C)c(O)c(C(C)(C)C)c2)COC(=O)CCc2cc(C(C)(C)C)c(O)c(C(C)(C)C)c2)cc(C(C)(C)C)c1O,inactive
7,C#CCOC(=O)[C@@H](C)Oc1ccc(Oc2ncc(Cl)cc2F)cc1,inactive
8,CC1(C)CCC(C)(C)c2cc(NC(=O)c3ccc(C(=O)O)cc3)ccc21,inactive
9,CCCC[C@H]1CN(CC2CCOCC2)C(=O)OC12CCN(C1(C)CCN(C(=O)c3c(C)ncnc3C)CC1)CC2,inactive
10,O=C1Nc2cc(Cl)ccc2Oc2ccccc21,inactive
11,Cc1ccccn1,inactive
12,CCOc1nc2cccc(C(=O)O)c2n1Cc1ccc(-c2ccccc2-c2nn[nH]n2)cc1,inactive
13,C=CCCCCCC,inactive
14,CCOC(=O)CC(=O)c1cc(F)c(Cl)nc1Cl,inactive
15,CC(C)CCCCCCOC(=O)c1ccc(C(=O)OCCCCCCC(C)C)c(C(=O)OCCCCCCC(C)C)c1,inactive
16,CC(C)(C)C(=O)OCOP(=O)(COCCn1cnc2c(N)ncnc21)OCOC(=O)C(C)(C)C,inactive
17,O=C(O)C(c1ccc(Cl)cc1)c1ccc(Cl)cc1,inactive
18,COC(=O)C(C)=O,inactive
19,CC[C@H](C)[C@H](N)C(=O)O,inactive
20,CCCCCCCCCCCCC(=O)O,inactive

row,SMILES,outcome
1,O=C(O)c1cccc(N(Cc2cccnc2)c2ccc(OC(F)F)c(OC(F)F)c2)c1,inactive
2,c1ccc(CNCc2ccccc2)cc1,inactive
3,Cc1cccc(OCCOc2cccc(C)c2)c1,inactive
4,CCCCOC(=O)c1ccccc1C(=O)OCC(CC)CCCC (stereo not given),inactive
5,O=C(O)[C@@H]1[C@H]2C[C@H]3c4[nH]c5ccccc5c4CCN3C[C@@H]2CC[C@@H]1O,inactive
6,O=C(CC(=O)c1ccccc1)c1ccccc1,inactive
7,Cl/C(=C\n1cncn1)c1ccc(Cl)cc1Cl,inactive
8,Nc1cnn([C@@H]2O[C@H](CO)[C@@H](O)[C@H]2O)c(=O)n1,inactive
9,CC(=O)/C(C)=C/C1C(C)=CCCC1(C)C (stereo not given),inactive
10,CC(C)(C)c1ccc(OCC2CO2)cc1 (stereo not given),inactive
11,O=CNc1ccccc1,inactive
12,CCOC(=S)SSC(=S)OCC,inactive
13,CCN(CC)C(C)=O,inactive
14,CCCCOc1ccc(CC(=O)NO)cc1,inactive
15,Cc1ccc(C(=O)C(C)CN2CCCCC2)cc1 (stereo not given),inactive
16,O=C(O)Cc1sc(-c2ccccc2)nc1-c1ccc(Cl)cc1,inactive
17,CC(=O)N(CC(=O)N(C)C)c1ccccc1,inactive
18,CN1CCC(OC(c2ccccc2)c2ccccc2)CC1,inactive
19,Cc1cccc(Oc2ccccc2)c1,inactive
20,C=C(C)C(=O)OC(C)C,inactive
